An excerpt weighted towards active compounds, which were near 3.9% of everything screened.
esBAF inh: Bmi1 luciferase reporter increase in mESCs, primary screen, esBAF inhibitor project, mouse ES cells, Bmi1 luciferase knock-in, single point | reporter increase, % at 12.5 µM | AID 602393, 2012 | hit rate 2% among 350,000 | 24 h; 100% = twice the neutral-well signal; in the data active = activation above about 40%; inconclusive = no clear call, values can overlap the other calls;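 also: 0% = median of the plate's neutral control wells and 100% = double that signal; a rise in the Bmi1 reporter signal indicates esBAF inhibition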
HSF1 inhib: HSF1 inhibitors in luciferase reporter cells, primary screen, cell-based, NIH3T3, luminescence; NIH3T3-HGL HSE-luciferase, MG132-induced, luminescence 8 h; hits give low values; activity change, negative = inhibition, % at 7.5 µM (by protocol); hit rate 0.77% among 300,000; AID 2098, 2009;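 active = more than half of replicate wells show activity change below -50%, luminescence cut by over half; inconclusive = some wells, but at most half, below -50%; inactive = no replicate well below -50%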;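 also: luciferase reports HSF-1 transcriptional activity via heat shock element; 0% = median of DMSO wells and -100% = zero luminescence signal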
Wnt bcat act: Wnt/beta-catenin pathway activators, primary screen, cell-based, plate reader, single point. Wnt/beta-catenin reporter cell assay, activator. activation, % at 9.35 µM. hit rate 1.2% among 300,000. AID 743398, 2014; in the data active = activation above about 30%, passing the limit was not always enough; inconclusive = no clear call, values can overlap the other calls;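 also: 0% = neutral control wells and 100% = positive control wells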
MITF act: activators of MITF-driven TRPM1 promoter reporter, primary screen, cell-based, SK-MEL-5, luciferase, single point; hit rate 0.75% among 300,000; activation, % at 12.5 µM; SK-MEL-5 TRPM1-promoter luciferase, 24 h; % of positive control, neutral wells = 0;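 active = mean activation of at least 80% with every replicate also reaching 80%; inconclusive = mean reaches 80% but some replicate falls short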;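 also: 0% = neutral control wells and 100% = parthenolide positive control wells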
HSF-1 act: HSF-1 activators, primary screen, NIH3T3-HGL cells, MG132 stress, luminescence, single point; AID 504408, 2011; NIH3T3-HGL HSF-1 luciferase reporter, 8 h; 100% = twice DMSO control signal; activation, % at 9 µM; hit rate 1.7% among 300,000;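 active = mean replicate activation of at least 50% with a set share of replicates each reaching 50%; inconclusive = only one of those two conditions met; inactive = mean below 50% and too few replicates reaching it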;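 also: 0% = median of the neutral control wells and 100% = twice that signal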
* = called active by the depositor; ? = inconclusive; nt = not tested or not shown.

SMILES	esBAF inh	HSF1 inhib	Wnt bcat act	MITF act	HSF-1 act
CC(C)(C)NC(=O)C1CC(=O)OC12CCOC(C)(C)C2 (stereo unspecified)	nt	-58.3*	-1.0	-8.5	-64.6
Cc1ccccc1Nc1sc(C(=O)Nc2cccc(Cl)c2)c(N)c1C(N)=O	nt	nt	51.5*	16.5	nt
C/C(=N/O)c1no[n+]([O-])c1/C(C)=N\O	nt	3.1	37.9*	nt	32.6
O=C(Nc1ccccc1Cl)Nc1ccccc1Cl	nt	10.2	12.6	38.5	8.0
CO[C@@H]1CN(C)C(=O)c2cc(NS(C)(=O)=O)ccc2OC[C@H](C)N(Cc2ccccc2)C[C@H]1C	-3.2	nt	nt	nt	nt
O=C(Nc1nc(-c2ccc(Cl)s2)cs1)c1ccco1	nt	32.1	0.2	52.0	66.8*
C[C@@H]1CN([C@@H](C)CO)C(=O)c2cc(NC(=O)Nc3ccc4c(c3)OCO4)ccc2O[C@H]1CN(C)Cc1ccc(C(=O)O)cc1	27.0	nt	nt	nt	nt
Cc1cccc2c1-c1sc(C(=O)N3CCCCC3)cc1CO2	67.6*	32.2	22.6	87.6*	41.9
COc1ccccc1NC(=O)c1ccc2[nH]c(C)c(C)c2c1	66.4*	30.6	39.6*	27.9	47.3
COCC(=O)Nc1ccc2c(c1)C(=O)N(C)C[C@@H](OC)[C@H](C)CN(C)[C@@H](C)CO2	-5.8	nt	nt	nt	nt
N=c1cc(C2(O)CCCCC2)n2c(nc3ccccc32)s1	nt	-7.3	44.7*	nt	16.8
CCOc1ccc(-c2nnc(SCC(=O)N3CCNC3=O)o2)cc1	-41.7	nt	45.3*	33.1	nt
Cc1noc(C)c1NC(=O)Nc1ccc2c(c1)CC(=O)N([C@H](C)CO)C[C@@H](C)[C@H](CN(C)Cc1ccc(C(F)(F)F)cc1)O2	-4.6	nt	nt	nt	nt
COc1ccc(NC(=O)COC(=O)CN2C(=O)C3CC=CCC3C2=O)c([N+](=O)[O-])c1 (stereo unspecified)	-3.3	nt	40.2*	-7.6	nt
COc1cc(SC)ccc1C(=O)Nc1ccc(C)cc1	nt	17.9	50.2*	14.4	55.3*
Cc1ccc(NC2=C/C(=N/S(=O)(=O)c3cccs3)c3ccccc3C2=O)cc1C	nt	1.6	-14.1	22.3	10.8
COc1cc(CNc2nc3ccccc3s2)cc(OC)c1OC	7.7	3.4	1.3	nt	34.5
O=C(CSc1nc2ncccc2[nH]1)c1ccc(F)cc1	7.0	10.4	6.9	8.9	-3.7
Cn1cc([N+](=O)[O-])c(C(=O)Nc2cc(Oc3cccnc3)cc([N+](=O)[O-])c2)n1	nt	113.6	nt	nt	141.6*
Cc1nc2c(ccc3nc(NC(=O)C(c4ccccc4)c4ccccc4)sc32)s1	-10.0	-4.4	-5.0	-37.8	-5.7
Cc1ccc(C2CC(c3cccs3)=NN2C(=O)c2ccco2)o1 (stereo unspecified)	-4.5	1.7	-6.8	29.6	7.1
CC(=O)N/C(=N\c1nc(C)cc(C)n1)Nc1ccc2ccccc2c1	-37.9	-50.7*	-1.3	44.8	-55.6
Cc1cccc(-n2ncc3c(NCc4cccs4)ncnc32)c1	55.9*	14.3	nt	?	21.1
O=C(COC(=O)CC1c2ccccc2CCN1S(=O)(=O)c1ccc(F)cc1)Nc1ccccc1 (stereo unspecified)	nt	-3.6	nt	2.4	-8.0
CN(c1ccccc1)c1nc(N)c(C#N)c(CC#N)c1C#N	3.6	47.1	-54.5	-15.5	69.3*
SMILES	esBAF inh	HSF1 inhib	Wnt bcat act	MITF act	HSF-1 act
COc1cc(C)c(NC(=O)COc2ccc3c(c2)CCC3)cc1OC	-2.2	nt	2.0	-4.4	nt
Nc1cc(N)nc(SCCOc2ccccc2F)n1	nt	43.1	17.6	59.2	66.4*
C/C=C/c1ccc2c(c1)O[C@H](CN(C)C(C)=O)[C@@H](C)CN([C@H](C)CO)S2(=O)=O	5.4	nt	nt	nt	nt
CCOC(=O)c1cc(C(=O)NCc2ccc(Cl)cc2Cl)nn1C	nt	1.1	1.0	-0.8	1.2
O=C(/C=C/c1cn(CC(O)CN2CCCCC2)c2ccccc12)c1ccccc1 (stereo unspecified)	nt	12.8	-7.8	nt	14.5
Cc1cc(C(=O)Nc2cccc3c2O[C@H](CN(C)Cc2ccc(C(F)(F)F)cc2)[C@@H](C)CN([C@@H](C)CO)C3=O)n(C)n1	-6.1	nt	nt	nt	nt
CCOc1ccc(NCc2nnc(SCC(=O)Nc3cc(C)on3)n2-c2ccccc2OC)cc1	nt	-36.0	0.7	-1.2	-47.2
Cc1ccccc1CN1CCN(c2nc3ccccc3s2)CC1	?	42.5	?	76.3	81.4*
c1ccc(CSc2nnc3c4ccccc4c4ccccc4c3n2)cc1	nt	-4.5	nt	nt	-9.3
Cc1noc(C)c1NC(=O)NCC[C@H]1CC[C@H](NC(=O)c2ccccc2)[C@H](CO)O1	-0.7	nt	nt	nt	nt
O=Cc1c(-c2ccc(Cl)cc2)oc2ccc(O)cc12	?	-55.1*	83.9*	nt	-57.5
COc1ccc(CN(CCCN2CCOCC2)C(=O)Nc2cccc(Cl)c2)cc1OC	7.6	-52.1*	nt	-0.6	-60.6
C/C(=N/NC(=O)c1ccc2c(c1)OCCO2)c1ccc([N+](=O)[O-])cc1	25.8	-66.7*	0.7	nt	-65.3
O=C(C[n+]1cccc(C(=O)Nc2ccccc2)c1)c1ccc([N+](=O)[O-])cc1	-11.2	59.8	2.3	-41.8	131.8*
Cc1cc(C(=O)COC(=O)CNC(=O)c2ccccc2)c(C)n1CC1CCCO1 (stereo unspecified)	nt	-50.2*	-2.6	-13.5	-59.8
CC(=O)c1sc(Nc2ccc3c(c2)OCO3)nc1C	46.7*	nt	?	nt	nt
O=C(N[C@@H]1CC[C@H](CCNC(=O)c2ccccc2F)O[C@H]1CO)c1cnccn1	-4.9	nt	nt	nt	nt
Nc1ccc2nc(NC(=O)C3CCCCC3)sc2c1	51.6*	12.2	48.4*	60.4	29.3
CCc1nnc(NC(=O)c2oc3ccc(Br)cc3c2C)s1	nt	nt	9.5	44.1	nt
COc1ccc(C2=[N+]([O-])C(C)(C)C(c3ccccc3)=N2)cc1	-2.3	0.5	-1.2	-2.2	4.0
O=Cc1cccc(OC(=O)c2ccc(Cl)cc2Cl)c1	nt	26.6	nt	nt	64.1*
O=C(CCOc1ccccc1)N1CCN(c2ccc(O)cc2)CC1	4.2	2.2	49.6*	10.1	12.6
COc1ccc(C(=O)CNc2cccc(F)c2)cc1	63.3*	-0.9	18.6	71.7	34.4
CCCc1cn(CC[C@H]2CC[C@@H](NC(=O)Nc3ccc4c(c3)OCO4)[C@@H](CO)O2)nn1	-7.3	nt	nt	nt	nt
